Assay results reported in PubChem BioAssay (NCI).
The panel holds about 83,000 compounds, 20% with a hit somewhere; the sample as a whole holds those more often.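 Step 1: grow cells in 96-well plates. Step 2: add test compound at a single concentration. Step 3: incubate 48 h. Step 4: record percent growth.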 A number with no mark means an inactive call. Active and inactive are the calls of the source. Rule for the calls: active = growth percent below 10; inactive = the rest.

Legend:
Test in all cases: NCI-60 one-dose screen, 48 h (100 = growth as untreated, 0 = no growth, -100 = all killed)
Details in all cases: 10 µM unless noted
NCI-H23 lung = system: NCI-H23 lung
NCI-H226 lung = system: NCI-H226 lung
NCI-H322M lung = system: NCI-H322M lung
HOP-62 NSCLC = system: HOP-62 NSCLC
NCI-H460 lung = system: NCI-H460 lung
HOP-92 NSCLC = system: HOP-92 NSCLC
NCI-H522 lung = system: NCI-H522 lung
A549/ATCC NSCLC = system: A549/ATCC NSCLC
786-0 renal = system: 786-0 renal
COLO 205 colon = system: COLO 205 colon
DU-145 prostate = system: DU-145 prostate
K-562 leukemia = system: K-562 leukemia
MALME-3M melanoma = system: MALME-3M melanoma
RXF 393 renal = system: RXF 393 renal
SF-268 CNS = system: SF-268 CNS
SF-295 CNS = system: SF-295 CNS
SF-539 CNS = system: SF-539 CNS
UACC-257 melanoma = system: UACC-257 melanoma
M14 melanoma = system: M14 melanoma
MDA-MB-231 breast = system: MDA-MB-231 breast

Structure (SMILES) | growth (NCI-H23 lung) | growth (NCI-H226 lung) | growth (NCI-H322M lung) | growth (HOP-62 NSCLC) | growth (NCI-H460 lung) | growth (HOP-92 NSCLC) | growth (NCI-H522 lung) | growth (A549/ATCC NSCLC) | growth (786-0 renal) | growth (COLO 205 colon) | growth (DU-145 prostate) | growth (K-562 leukemia) | growth (MALME-3M melanoma) [%] | growth (RXF 393 renal) | growth (SF-268 CNS) | growth (SF-295 CNS) | growth (SF-539 CNS) | growth (UACC-257 melanoma) | growth (M14 melanoma) | growth (MDA-MB-231 breast) [%]
N#CC1=C(N)Oc2c(sc3c(Br)cccc23)C1c1ccc([N+](=O)[O-])cc1 (stereo not drawn) | 11.7% | 58.9% | 40.6% | 26.6% | -7.51% (active) | -7.19% (active) | -6.47% (active) | 24.7% | 10.2% | -49.7% (active) | 8.77% (active) | 7.66% (active) | 93.2 | 17.6% | 13.5% | -5.7% (active) | -18% (active) | 87.1% | 3.87% (active) | 
N#Cc1c(-c2ccc(Cl)cc2)nc(NCCO)[nH]c1=O | 94.3% | 101% | 94.4% | 88.6% | 114% | 92.3% | 95.9% | 93.9% | 101% | 106% | 104% | 103% | 98.8 | 116% | 89.6% | 95.3% | 95.9% | 107% | 94.6% | 
C=C1CC[C@@]2(C#N)[C@H]3[C@H](CC[C@@H]2C)[C@@H](C)C[C@@H](CC(C)(C)C#N)[C@H]13 | 44.1% | 62.7% | 90.2% | 41.9% | 22.8% | -16.9% (active) | 47.7% | 42.9% | 43% | 35.5% | 45.4% | 9.97% (active) | 103 | 86.2% | 47% | 14.4% | 43.9% | 71.9% | 20.9% | 61.3
COC(=O)CCC/C=C\C[C@H]1C=CC(=O)/C1=C/C[C@@H](O)CCc1cccc(C(F)(F)F)c1 | -13.7% (active) | -48.4% (active) | -14.3% (active) | -47.3% (active) | -41.8% (active) | -37.1% (active) | -75.1% (active) | -24.2% (active) | -61.1% (active) | -49.3% (active) | 2.5% (active) | 1.71% (active) | 58.4 | -73.5% (active) | -2.42% (active) | -21.1% (active) | -14.1% (active) | -6.49% (active) | -32.4% (active) | 
Cc1nc2ccccc2n1-c1ncnc2c1CC(C)c1ccccc1N2C (stereo not drawn) | 85.6% | 89.7% | 97.8% | 68.4% | 102% | 51.4% | 72.5% | 70.8% | 92% | 88% | 96.2% | 31.2% | 105 | 102% | 94.2% | 77.9% | 93.9% | 91.5% | 71.3% | 
c1ccc(OCc2nnc(-c3ccc(Oc4ccccc4)cc3)o2)cc1 | 94.2% | 93.7% | 106% | 86.4% | 104% | 84.6% | 86.8% | 96% | 99.1% | 104% | 99.1% | 93.2% | 101 | 106% | 89.2% | 103% | 103% | 109% | 98.2% | 
O=C1/C(=C/c2ccc(F)cc2)Sc2c(Br)cccc21 | 50% | 79.4% | 72.6% | 69.1% | 93.6% | -3.06% (active) | 70.9% | 68.9% | 100% | 105% | 99.7% | 80% | 99.9 | 85.8% | 79% | 87.3% | 75.5% | 85.9% | 92.8% | 
CCOC(=O)c1nc(Nc2ccc(C(C)=O)cc2)sc1C | 94.1% | 98.8% | 96.2% | 105% | 105% |  | 87.2% | 94.3% | 96.5% | 106% | 107% | 99.1% | 106 | 109% | 102% | 92% | 97.2% | 102% | 104% | 104
